Reference: ChEMBL document CHEMBL2218924, “A broad activity screen in support of a chemogenomic map for kinase signalling research and drug discovery” (Biochem J, 2013)

Biological target: T1, Serine/threonine-protein kinase Sgk2 (Homo sapiens) (UniProt Q9HBY8)
T1 sequence (whole entry): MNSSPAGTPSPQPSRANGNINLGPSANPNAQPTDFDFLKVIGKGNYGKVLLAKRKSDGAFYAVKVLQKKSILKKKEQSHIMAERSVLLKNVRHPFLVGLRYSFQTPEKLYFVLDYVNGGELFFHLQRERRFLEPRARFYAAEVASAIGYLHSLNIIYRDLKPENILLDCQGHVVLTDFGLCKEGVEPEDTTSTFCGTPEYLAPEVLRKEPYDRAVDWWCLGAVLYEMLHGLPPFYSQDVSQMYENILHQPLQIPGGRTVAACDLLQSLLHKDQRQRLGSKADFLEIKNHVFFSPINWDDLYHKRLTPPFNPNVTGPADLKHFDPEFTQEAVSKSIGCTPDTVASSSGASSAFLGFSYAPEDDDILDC
Conditions: at 1 µM

Structure (SMILES) | residual activity
CCN(CC)CCNC(=O)c1c(C)[nH]c(/C=C2\C(=O)Nc3ccc(Cl)cc32)c1C | 60%
O=C1NC(=O)C(c2cn(CCCn3ccnc3)c3ccccc23)=C1Nc1ccccc1 | 52%
O=C(Nc1nc2ccccc2n1CCN1CCOCC1)c1cccc([N+](=O)[O-])c1 | 108%
COc1ccc(COc2ccc(Cc3cnc(N)nc3N)cc2OC)cc1 | 108%
NC(=O)c1cccc(-c2cc(Nc3ccc(OC(F)(F)F)cc3)ncn2)c1 | 92%
CCCCc1c(-c2ccc(O)cc2)[nH]c2nccnc12 | 92%
Cc1cc(C)c(/C=C2\C(=O)Nc3ccccc32)[nH]1 | 80%
Nc1n[nH]c2nc3ccccc3nc12 | 92%
COc1cc2ncnc(Nc3cccc(Cl)c3)c2cc1OC | 77%
O=C1NC(=O)C(c2c[nH]c3ccccc23)=C1c1c[nH]c2ccccc12 | 78%
Cn1c2ccccc2c2c3c(c4c5ccccc5n(CCC#N)c4c21)CNC3=O | 76%
N#C/C(=C\c1ccc(O)c(O)c1)C(=O)NCc1ccccc1 | 61%
O=C(c1cc2cc(O)ccc2[nH]1)c1cc2cc(O)ccc2[nH]1 | 62%
NCCNc1ncc(C(N)=O)c(Nc2cccc(C(F)(F)F)c2)n1 | 82%
CC(C)c1nn(-c2c(Cl)cccc2Cl)c2nc(Cc3ccc(OCCO)cc3)[nH]c(=O)c12 | 97%
COc1ccc2c(c1)c(C1=C(c3c[nH]c4ccccc34)C(=O)NC1=O)cn2CCCN(C)C | 80%

Biological target: T1, Serine/threonine-protein kinase Sgk2 (Homo sapiens)
Conditions: at 10 µM

Structure (SMILES) | residual activity
CCN(CC)CCNC(=O)c1c(C)[nH]c(/C=C2\C(=O)Nc3ccc(Cl)cc32)c1C | 32%
O=C1NC(=O)C(c2cn(CCCn3ccnc3)c3ccccc23)=C1Nc1ccccc1 | 12%
O=C(Nc1nc2ccccc2n1CCN1CCOCC1)c1cccc([N+](=O)[O-])c1 | 75%
O=S(=O)(NCCNC/C=C/c1ccc(Br)cc1)c1cccc2cnccc12 | 30%
O=S(=O)(c1cccc2cnccc12)N1CCCNCC1 | 67%
NC(=O)c1cccc(-c2cc(Nc3ccc(OC(F)(F)F)cc3)ncn2)c1 | 92%
CCCCc1c(-c2ccc(O)cc2)[nH]c2nccnc12 | 90%
N#Cc1c(NC(=O)c2cccc3ccccc23)sc2c1CCCC2 | 90%
Cc1cc(C)c(/C=C2\C(=O)Nc3ccccc32)[nH]1 | 67%
Oc1cccc(-c2nc(N3CCOCC3)c3oc4ncccc4c3n2)c1 | 66%
Nc1n[nH]c2nc3ccccc3nc12 | 45%
O=C(Nc1ccc(Cl)cc1)c1ccccc1NCc1ccncc1 | 72%
COc1cc2ncnc(Nc3cccc(Cl)c3)c2cc1OC | 70%
O=C1NC(=O)C(c2c[nH]c3ccccc23)=C1c1c[nH]c2ccccc12 | 29%
Cn1c2ccccc2c2c3c(c4c5ccccc5n(CCC#N)c4c21)CNC3=O | 47%
N#C/C(=C\c1ccc(O)c(O)c1)C(=O)NCc1ccccc1 | 17%
O=C1NC(=O)C(c2cn(CCCO)c3ncccc23)=C1c1cnccn1 | 92%
O=C1Nc2ccccc2/C1=C\c1c(Cl)[nH]c2ccccc12 | 77%
O=C(c1cc2cc(O)ccc2[nH]1)c1cc2cc(O)ccc2[nH]1 | 18%
NCCNc1ncc(C(N)=O)c(Nc2cccc(C(F)(F)F)c2)n1 | 78%
CC(C)c1nn(-c2c(Cl)cccc2Cl)c2nc(Cc3ccc(OCCO)cc3)[nH]c(=O)c12 | 91%
O=C1C(Cl)=C(N2C(=O)CCC2=O)C(=O)c2ccccc21 | 97%
COc1ccc2c(c1)c(C1=C(c3c[nH]c4ccccc34)C(=O)NC1=O)cn2CCCN(C)C | 41%
